Test results as given in PubChem BioAssay.
Activity calls are given as the source filed them. Unless noted, the rule behind the calls is not given here.

What was measured:
[1] = HepG2 liver cancer cell viability effects, profiling panel, resazurin fluorescence, 24 h, PK04 Diversity Set (AID 1172); conditions: higher = more signal
[2] = basal S. cerevisiae growth modulation, no modifier, primary screen, OD600, strain BY4716, 24 h, basal condition (AID 1173); conditions: OD600, 24 h, higher = more signal, called active from +8 up or from −8 down
[3] = MM1S myeloma cell viability, profiling panel, resazurin fluorescence, basal, 24 h, PK04 Diversity Set (AID 1174); conditions: higher = more signal, called active from +8 up or from −8 down;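 note: MM1S multiple myeloma cell line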
[4] = molecular target: Dihydroorotate dehydrogenase (quinone), mitochondrial (Plasmodium falciparum (isolate 3D7)) (UniProt Q08210); assay: PfDHODH enzyme inhibitors, primary screen, biochemical, C-terminal His tag, absorbance 600 nm (AID 1175); conditions: DCIP absorbance 600 nm, higher = more signal, called active from +8 up or from −8 down;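 note: recombinant parasite enzyme with a five histidine tag at its C terminus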
Sequence of Dihydroorotate dehydrogenase (quinone), mitochondrial (Plasmodium falciparum (isolate 3D7)) (Q08210 whole entry, looked up): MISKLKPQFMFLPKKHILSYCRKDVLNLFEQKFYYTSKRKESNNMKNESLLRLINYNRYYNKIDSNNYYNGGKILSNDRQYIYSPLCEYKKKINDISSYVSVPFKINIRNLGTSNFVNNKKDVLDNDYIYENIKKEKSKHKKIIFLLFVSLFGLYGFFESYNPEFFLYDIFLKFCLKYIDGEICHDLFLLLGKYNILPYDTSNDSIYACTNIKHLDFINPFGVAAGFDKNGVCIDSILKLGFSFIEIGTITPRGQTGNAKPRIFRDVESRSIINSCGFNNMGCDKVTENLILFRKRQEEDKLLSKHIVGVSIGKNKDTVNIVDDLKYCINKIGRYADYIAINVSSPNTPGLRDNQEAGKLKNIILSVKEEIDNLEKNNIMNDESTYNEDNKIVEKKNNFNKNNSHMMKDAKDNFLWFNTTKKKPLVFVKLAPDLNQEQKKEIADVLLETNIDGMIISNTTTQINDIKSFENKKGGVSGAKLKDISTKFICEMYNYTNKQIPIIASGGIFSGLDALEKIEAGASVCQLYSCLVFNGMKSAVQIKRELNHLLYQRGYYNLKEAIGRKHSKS

[5] = P. aeruginosa biofilm formation inhibitors, primary screen, strain PAO1, LB-PBS medium, absorbance 600 nm (AID 1176); conditions: P. aeruginosa PAO1 growth/biofilm, A600, 12 h; higher = more signal
[6] = S. cerevisiae RM11-1a growth modifiers, primary screen, strain RM11-1a, OD600, basal, 24 h (AID 1177); conditions: OD600, 24 h, higher = more signal, called active from +8 up or from −8 down;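 note: cultures grown under basal conditions with no added stressor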
[7] = E. coli acrAB mutant growth effects, primary screen, E. coli filamentation inducers, strain DRC39, OD650, 24 h (AID 1178); conditions: higher = more signal, called active from +8 up or from −8 down;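 note: growth measured as culture turbidity by optical density at 650 nm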
[8] = E. coli acrAB mutant growth effects, primary screen, E. coli filamentation inducers, strain DRC39, OD650, 48 h (AID 1179);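 note: screen aims at cell division blockers that make cells filament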; conditions: E. coli DRC39 delta-acrAB growth, higher = more signal, called active from +8 up or from −8 down
[9] = RPMI8226 myeloma cell viability, profiling panel, resazurin fluorescence, basal, 24 h, PK04 Diversity Set (AID 1180); conditions: higher = more signal;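 note: RPMI8826 multiple myeloma cell line at 5000 cells per well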
[10] = molecular target: E3 ubiquitin-protein ligase XIAP (Homo sapiens) (UniProt P98170); assay: XIAP binders, primary screen, biophysical, small-molecule microarray, fluorescence 635 nm (AID 1181); conditions: small-molecule microarray binding, higher = more signal;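 note: score merges 667 nm emission and signal to noise over triplicate slides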
Sequence of E3 ubiquitin-protein ligase XIAP (Homo sapiens) (P98170 whole entry, looked up): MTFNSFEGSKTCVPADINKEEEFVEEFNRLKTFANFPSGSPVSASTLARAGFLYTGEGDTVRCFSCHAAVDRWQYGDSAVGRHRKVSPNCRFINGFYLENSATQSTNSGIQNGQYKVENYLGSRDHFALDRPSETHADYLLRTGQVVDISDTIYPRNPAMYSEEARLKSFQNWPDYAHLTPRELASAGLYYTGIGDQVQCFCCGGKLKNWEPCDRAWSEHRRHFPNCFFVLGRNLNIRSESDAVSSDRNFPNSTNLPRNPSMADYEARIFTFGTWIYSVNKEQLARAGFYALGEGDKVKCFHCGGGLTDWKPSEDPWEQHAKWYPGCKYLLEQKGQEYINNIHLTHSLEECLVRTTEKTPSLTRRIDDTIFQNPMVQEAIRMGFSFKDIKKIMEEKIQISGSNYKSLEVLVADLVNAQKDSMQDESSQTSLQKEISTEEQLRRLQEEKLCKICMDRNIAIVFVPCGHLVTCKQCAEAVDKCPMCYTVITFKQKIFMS

[11] = system: XIP peptide (Xip251-270) binding; assay: small-molecule binders of XIP peptide, primary screen, biochemical, small-molecule microarray, fluorescence 635/667 nm, 0.1 µg/mL protein (AID 1182); conditions: fluorescent protein binding, 635 nm, higher = more signal, called active from +8 up or from −8 down
XIP peptide (Xip251-270) = assay: small-molecule binders of XIP peptide, primary screen, biochemical, small-molecule microarray, fluorescence 635/667 nm, 0.5 µg/mL protein (AID 1183); conditions: small-molecule microarray binding, fluorescence 635 nm; higher = more signal
[12] = Plasmodium falciparum growth inhibition, primary screen, strain 3D7, DAPI fluorescence, 100 nL (AID 1184);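 note: parasites grown inside human red blood cells in medium with human serum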; conditions: P. falciparum 3D7 growth, 3 d, higher = more signal
[13] = molecular target: Homeobox protein Hox-A13 (Mus musculus) (UniProt Q62424); assay: inhibitors of HoxA13-DNA binding, primary screen, biochemical, fluorescence polarization, labeled oligonucleotide (AID 1185); conditions: 15 min, higher = more signal, called active from +8 up or from −8 down
Sequence of Homeobox protein Hox-A13 (Mus musculus) (Q62424 whole entry, looked up): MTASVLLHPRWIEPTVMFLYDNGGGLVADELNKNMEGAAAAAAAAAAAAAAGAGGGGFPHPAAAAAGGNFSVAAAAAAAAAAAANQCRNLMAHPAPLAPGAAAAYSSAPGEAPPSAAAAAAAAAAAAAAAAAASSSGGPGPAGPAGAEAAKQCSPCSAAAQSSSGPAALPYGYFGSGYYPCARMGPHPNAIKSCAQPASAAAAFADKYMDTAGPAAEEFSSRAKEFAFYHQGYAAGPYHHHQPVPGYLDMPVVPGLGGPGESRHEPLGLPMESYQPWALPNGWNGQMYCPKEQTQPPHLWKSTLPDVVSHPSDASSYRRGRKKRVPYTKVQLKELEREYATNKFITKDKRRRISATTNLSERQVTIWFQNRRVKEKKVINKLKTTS

[14] = inhibitors of hydroxyurea-induced Chk1 phosphorylation, primary screen, imaging, HeLa, phospho-Chk1 antibody, percent positive cells (AID 1186); conditions: hydroxyurea-induced phospho-Chk1 immunofluorescence imaging, higher = more signal
[15] = inhibitors of hydroxyurea-induced Chk1 phosphorylation, primary screen, imaging, HeLa, phospho-Chk1 nuclear intensity (AID 1187); conditions: hydroxyurea-induced phospho-Chk1 immunofluorescence imaging, higher = more signal

| SMILES | z-score [1] | z-score [2] | z-score [3] | composite z-score [4] | z-score [5] | z-score [6] | z-score [7] | z-score [8] | z-score [9] | composite z-score [10] | composite z-score [11] | composite z-score (XIP peptide (Xip251-270)) | z-score [12] | z-score [13] | z-score [14] | z-score [15] |
| --- | --- | --- | --- | --- | --- | --- | --- | --- | --- | --- | --- | --- | --- | --- | --- | --- |
| COC(=O)[C@H](Cc1ccccc1)N[C@@H](/C=C/C1CC1)[C@H](O)Cc1ccccc1 | 0.717 | -2.78 (inactive) | 0.488 (inactive) | 0.342 (inactive) | 0.0117 (inactive) | 0.584 (inactive) | -0.053 (inactive) | -0.181 (inactive) | 0.484 | -0.0559 | -0.207 (inactive) | -0.432 | -0.986 | -5.71 (inactive) | -0.157 (inactive) | -0.295 (inactive) |
| O=C1[C@@]23C=C(Br)[C@H](C[C@@H]2CCOC3)[C@@]12CO2 | 0.165 | -1.85 (inactive) | 0.0335 (inactive) | -0.0887 (inactive) | 0.261 (inactive) | -0.0503 (inactive) | 0.297 (inactive) | 0.319 (inactive) | 0.428 | 0.188 | 0.792 (inactive) | -0.377 | 1.37 | 0.0303 (inactive) | -0.259 (inactive) | -0.561 (inactive) |
| COc1ccc([Si](C)(C)[C@H]2[C@H](CC(=O)N3Cc4ccccc4C[C@H]3CO)O[C@@]3(C(=O)N(Cc4cccc(N5CCC5=O)c4)c4ccccc43)[C@@H]2C)cc1 | -0.774 | 0.472 (inactive) | -2.31 (inactive) | -2.72 (inactive) | 0.389 (inactive) | 2.58 (inactive) | 0.675 (inactive) | 0.398 (inactive) | -2.01 | -0.0393 | 0.177 (inactive) | 0.719 | -2.33 | -2.97 (inactive) | -0.227 (inactive) | -0.0325 (inactive) |
| CC(=O)NCCCC[C@@H]1NC(=O)[C@H]2C[C@@H](C(=O)NCCCCCCNC(=O)CS)[C@@H](c3ccc(O)cc3)N2C1=O | -0.294 | 0.429 (inactive) | -0.523 (inactive) | 0.761 (inactive) | 1.08 (inactive) | 0.518 (inactive) | -0.622 (inactive) | -1.35 (inactive) | -0.803 | 0.125 | 0.957 (inactive) | 0.818 | -1.26 | -4.69 (inactive) | 0.307 (inactive) | 0.663 (inactive) |
| C=C(CCCC)C(=O)CC[C@@H](OC(=O)c1ccccc1-c1ccccc1C(=O)O)c1ccc(OCCO)cc1 | -0.268 | -1.78 (inactive) | -0.276 (inactive) | -1.25 (inactive) | 0.956 (inactive) | -0.585 (inactive) | -0.0062 (inactive) | -0.297 (inactive) | 0.692 | -0.182 | 0.175 (inactive) | 0.602 | -2.46 | -5.5 (inactive) | 0.431 (inactive) | 0.362 (inactive) |
| COc1ccc(C#Cc2ccc3c(c2)[C@]2(C(=O)N3)[C@H](C(=O)NC[C@H](O)c3ccccc3)[C@H]3C(=O)O[C@H](c4ccccc4)[C@H](c4ccccc4)N3[C@@H]2c2ccc(O)cc2)cc1 | -0.475 | -0.26 (inactive) | -2.61 (inactive) | 0.843 (inactive) | 0.971 (inactive) | 2.29 (inactive) | 0.0945 (inactive) | 0.51 (inactive) | -3.97 | 0.262 | 0.627 (inactive) | 0.624 | -0.0029 | -0.752 (inactive) | -0.371 (inactive) | -0.628 (inactive) |
| CC1CC/C=C\[C@H]2OC34C=CCN(Cc5ccccc5)C(=O)[C@H]3N(CCCO)C(=O)[C@@H]4C2C(=O)O1 (some centres undefined) | -0.385 | -0.739 (inactive) | 0.0639 (inactive) | -0.311 (inactive) | -0.0963 (inactive) | -0.52 (inactive) | 1.02 (inactive) | 0.568 (inactive) | 0.44 | -0.176 | 0.15 (inactive) | 0.737 | 0.295 | -4.95 (inactive) | -0.364 (inactive) | -0.491 (inactive) |
| O=C(NCCN1CCOCC1)[C@@H]1c2ccccc2C(=O)N(C2CCCCC2)[C@H]1c1ccc(CO)cc1 | -0.0383 | 0.211 (inactive) | 0.528 (inactive) | -0.146 (inactive) | -0.177 (inactive) | 0.0492 (inactive) | -0.424 (inactive) | -0.783 (inactive) | 0.872 | -0.165 | -0.403 (inactive) | 0.0759 | -1.23 | -4.02 (inactive) | -0.389 (inactive) | -0.611 (inactive) |
| Cc1ccccc1C(O)C1C=CC2C(=O)N(c3ccccc3)C(=O)C2N1Nc1ccc(C(C)C)cc1 (centres undefined) | -1.7 | -0.945 (inactive) | -1.31 (inactive) | 1.82 (inactive) | 0.807 (inactive) | 1.93 (inactive) | -0.765 (inactive) | -1.14 (inactive) | -1.06 | 1.24 | 0.167 (inactive) | 0.599 | -0.739 | -1.77 (inactive) | 0.524 (inactive) | 0.118 (inactive) |
